Laboratory results: PubChem BioAssay AID1117319 (Southern Research Institute, 2015)
Screen size: about 260,000 compounds; about 1,500 (0.58%) were called active. Roughly 5% stayed inconclusive and do not appear here.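 Rule for the calls: active = inhibition above a set limit at one or more doses, reproduced on every date tested; inconclusive = results disagree between test dates, or hit never tested in dose response; inactive = the rest.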 Only a sample is shown. Results with a measured potency or affinity are listed apart.

Target: Virion infectivity factor (Human immunodeficiency virus type 1 group M subtype B (isolate BH10)) + Virion infectivity factor (Human immunodeficiency virus type 1 group M subtype B (isolate BRU/LAI)) + Virion infectivity factor (Human immunodeficiency virus type 1 group M subtype B (isolate PCV12)) + Virion infectivity factor (Human immunodeficiency virus type 1 group M subtype B (isolate HXB2)) + DNA dC->dU-editing enzyme APOBEC-3G (Homo sapiens) (UniProt P69720+P69721+P69722+P69723+Q9HC16)
Experiment: inhibitors of Vif binding to APOBEC3G peptide, primary screen, biochemical, TR-FRET, GST-Vif 1-94, biotin-A3G peptide, dose response retest (AID 1117319);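 note: Vif residues 1-94 fused to GST binding biotinylated APOBEC3G peptide 110-148; 0% = full assay without inhibitor and 100% = GST in place of GST-Vif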
Settings: hits give high values

inhibition, inactive:
CC(=O)OC1CC[C@@]2(C)C(CCC3C2CC(=O)[C@@]2(C)C3CC3CC(C)=CC(=O)C32)C1 (stereo partly drawn) -1.09%, CC(Oc1ccccc1F)C(=O)NNC(=O)CCS(=O)(=O)c1ccccc1Cl (stereo not drawn) 3.79%, CC1CC(C)(C)NC(=S)N1CCC(=O)N1CCc2ccccc2C1 (stereo not drawn) -8.29%, CC1(C)C(=O)NCCN1C(=O)CCC(=O)O -4.36%, Cc1ccc(CNC(=O)C2CC3Cn4c(nc5cc6ccccc6cc54)C3N2C)o1 (stereo not drawn) 5.41%, O=C(CSc1ccc(-c2nc3ccccc3[nH]2)cn1)Nc1ccc(S(=O)(=O)N2CCCC2)cc1 -5.26%, O=C(CSc1nnc(NC(=O)c2cccc(Cl)c2)s1)NCC1CCCO1 (stereo not drawn) 3.82%, CCOc1cc(N2CCOCC2)c(OCC)cc1NC(=O)COc1ccc2ccc(=O)oc2c1 -0.33%, COc1ccccc1C(c1nnnn1Cc1ccco1)N1CCN(c2cccc(C)c2C)CC1 (stereo not drawn) 25.8%, O=C(c1cc(COc2ccc3ncccc3c2)on1)N1CCC[C@H]1CO 1.67%, COC(=O)C1CCCCN1C(=O)c1cc(COc2cccc3cccnc23)on1 (stereo not drawn) 4.07%, COc1cccc(CNC(=O)CCCN2C(=O)C(c3ccccc3)Oc3cccnc32)c1OC (stereo not drawn) -2.88%, CCOC(=O)C1=C(C)N(C2CCCCC2)C(=O)C1 -5.38%, COC(=O)/C(C(C)=O)=C(/C=C/C=C/N(C)C)N(C)C 16.1%, COC(=O)\C(C(C)=O)=C(/C=C/C=C/N(C)C)N(C)C 27.9%, COCCNC(=O)c1cc(-c2ccncc2)nc2ccc(S(=O)(=O)N3CCOCC3)cc12 -13.5%, CC1(C)[C@@H](O)CC[C@]2(C)[C@H]3C(=O)C=C4[C@@H]5C[C@@](C)(C(=O)O)CC[C@]5(C)CC[C@@]4(C)[C@]3(C)CC[C@@H]12 27.5%, Cc1ccc([C@H]2C(C#N)=C(N)Oc3cc(C)oc(=O)c32)o1 1.59%, Cc1ccc(C2C(C#N)=C(N)Oc3cc(C)oc(=O)c32)o1 (stereo not drawn) -6.32%, CCCCCC(=O)NNC1CC(=O)N(c2ccccc2)C1=O (stereo not drawn) -9.34%, C[C@H](N)c1nnc(SCc2ccc(Cl)cc2Cl)o1 1.96%, CCN1C(C)=C(C)S/C1=C1\SC(=S)N(N)C1=O 7%, O=C(O)Cn1cc(/C=N/NC(=O)c2cc3cc(Br)ccc3o2)c2ccccc21 0.84%, Cn1cc(/C=N/NC(=O)c2cc3cc(Br)ccc3o2)c2ccccc21 -7.92%, COc1ccc(Cl)cc1C(=O)NNC(=O)CSc1nnc2ccccn12 -2.97%, O=C(/C=N/O)Nc1cccnc1 28.5%, COC(=O)/C=C/C(=O)Nc1cccnc1 15.1%, CCOc1c(OC(C)=O)ccc(/C=C/c2ccc3cccc(OC)c3n2)c1[N+](=O)[O-] 21.2%, COc1c(OC(C)=O)ccc(/C=C/c2ccc3cccc(OCc4ccccc4)c3n2)c1[N+](=O)[O-] 5.7%, O=C(CSCC(=O)c1ccccc1)Nc1ccccc1Cl -5.7%, COc1ccc(C(=O)Nc2cccc(-c3nnc(-c4ccco4)o3)c2)cc1 -0.63%, Oc1ccc(/C=N/NC(=S)NCCN2CCOCC2)c(O)c1 24.1%, S=C(NCCN1CCOCC1)N/N=C/c1ccccc1 0.06%, CC(=O)NCCOc1ccc(C(=O)O)cc1 -5.42%, CCCCOC(=O)n1c(=O)oc2ccc(S(=O)(=O)N3CCCCC3)cc21 -5.83%, O=C(O)c1cc([N+](=O)[O-])cc2ccccc12 -6.07%, O=[N+]([O-])c1cc(-c2ccccc2)cc([N+](=O)[O-])c1O -4.83%, Cc1cc(Cl)c2oc(C(=O)N3CCN(c4cnccn4)CC3)c(C)c2c1 2.03%, O=C(Cc1ccccc1)NC(Nc1cccc2ccccc12)C(Cl)(Cl)Cl (stereo not drawn) -5.91%, CC(C)(C)NC(NC(=O)Cc1ccccc1)C(Cl)(Cl)Cl (stereo not drawn) 2.28%, CN(CCC1CCOCC1)C(=O)C1CCC(=O)N(CCc2ccc(Cl)cc2)C1 (stereo not drawn) -0.45%, CN1/C(=C\C=Nc2ccc3ccccc3c2)C(C)(C)c2ccccc21 15.9%, CN1/C(=C\C=Nc2ccccc2)C(C)(C)c2ccccc21 13.4%, Cc1nc2ccccc2nc1-c1ccc([N+](=O)[O-])cc1 3.82%, COc1cc2c3c(c1OC)C1(C=CC(=O)C=C1)CC3N(C(=O)c1ccccc1)CC2 (stereo not drawn) 16.3%, COc1cc2c3c(c1OC)C1(C=CC(=O)C=C1)CC3N(C(C)=O)CC2 (stereo not drawn) 25.2%, O=S(=O)(Nc1ccccc1)c1ccc(-c2cnc(C3CC3)o2)cc1 5.89%, COC(=O)c1c(C(=O)OC)c(C)n(Cc2ccco2)c1C 1.05%, COc1cccc(=O)c2c(C)n(CC(=O)c3ccccc3)c(C)c12 19.6%, CCOc1ccc2c(C)c(C)c(=O)oc2c1OCC -2.36%, CCOc1cccc2cc(C(C)=O)oc12 -1.92%, CCOc1ccccc1N1CCN(Cc2ccco2)CC1 0.19%, CCOc1ccccc1OCC(=O)O 2.95%, CCOc1ccccc1N1C(=O)c2ccc(C(=O)O)cc2C1=O -5.01%, COc1cccc(-n2c(C)c3c(OC)cccc(=O)c3c2C)c1 31.7%, CCN(CC(=O)Nc1c(F)cccc1F)C(=O)c1ccc2c(c1)OCCO2 8.86%, CCOc1ccc(CN(C)C(=O)CCc2ccc(S(=O)(=O)N3CCCCCC3)cc2)cc1 -5.71%, CNC(=O)c1c(NC(=O)CS(=O)(=O)c2ccccc2)sc(C)c1C 2.6%, OC1CCCN(C(=S)Nc2ccc(SC(F)F)cc2)C1 (stereo not drawn) 21.9%, Cc1ccc(NC(=O)CSc2nc(=O)n(CCN(C)C)c3c2CCCC3)cc1Cl -8.42%, COC(=O)c1cc2occc2n1CC(=O)N(C)C1CCCCC1 15.2%, CN1CCN(c2cc(N3CCc4ccccc4C3)c(F)cc2[N+](=O)[O-])CC1 -1.87%, COc1ccc(Br)c(C(=O)NNC(=O)c2ccc(NS(=O)(=O)c3cccs3)cc2)c1 2.76%, C(C#CCN1CCOCC1)#CCN1CCOCC1 5.57%, CCc1ccccc1Nc1nc(N)nc(CSc2nnnn2C)n1 0.07%, CSCCC(NC(=O)/C(=C\c1ccc(Cl)cc1)NC(=O)c1ccccc1)C(=O)O (stereo not drawn) 1.24%, CCOc1ccccc1-c1cc(-c2ccccc2)nc2c1c(=O)n(C)c(=O)n2C -7.81%, COc1ccc(-n2c(C)c3c(OC)cccc(=O)c3c2C)cc1 32.9%, COc1cccc(=O)c2c(C)n(-c3cc(C)cc(C)c3)c(C)c12 21.8%, CCOc1ccccc1C(c1c(C)n(C)n(-c2ccccc2)c1=O)c1c(C)n(C)n(-c2ccccc2)c1=O -1.18%, COc1ccc(CNC(=O)Cn2cnc3c(OCc4ccccc4)ncnc32)cc1 -3.17%, Cc1ccc(S(=O)(=O)Nc2ccccc2-c2ccccc2)cc1 -0.15%, Cc1ccc(S(=O)(=O)c2c(C)nn(C(C)(C)C)c2OC(=O)CC(C)C)cc1 -0.23%, CCN1CCN(C(=O)Cn2cnc3sc(C)c(S(=O)(=O)N4CCN(c5ncccn5)CC4)c3c2=O)CC1 6.94%, CCN=c1scc(-c2cccs2)n1/N=C/c1cc(OC)ccc1O 11.2%, COCCN=c1scc(-c2cccs2)n1/N=C(\C)c1ccco1 -4.46%, CN=c1scc(-c2ccccc2F)n1/N=C/c1ccc[nH]1 3.11%, CN=c1scc(C)n1/N=C/c1cc(Br)c(O)c(OC)c1 17.7%, CCOc1ccc(C(=O)NCC(C)C)cc1 1.08%, Cc1ccc(C)c(NC(=O)N2CCc3ccccc3C2)c1 -0.5%, Cc1cc(C)n(CC2CC(=O)N(c3ccc(Cl)cc3)C2=O)n1 (stereo not drawn) -0.66%, CC(=O)N1CCN(C(=O)c2ccc(Oc3ccccc3)cc2)CC1 -9.55%, Cc1ccc(N2C(=O)CN(Cc3sccc3C)C2=S)cc1C 8.31%, CC1C/C=C/C=C/C=C/C=C/C(O[C@@H]2O[C@H](C)[C@@H](O)[C@H](N)[C@@H]2O)CC2OC(O)(CC(O)CC3OC3/C=C/C(=O)O1)CC(O)C2C(=O)O (stereo partly drawn) -4.31%, COc1ccc(C(=O)O/N=C(\N)c2ccccc2)c(OC)c1 2.57%, O=C1NC2(CCCCC2)C(=O)N1Cc1cc(=O)n2ccsc2n1 -0.24%, CC(C(=O)NCc1ccc2c(c1)OCO2)c1ccc([N+](=O)[O-])cc1 (stereo not drawn) 6.03%, Nc1nc(SCc2ccccc2)c2[nH]cnc2n1 -9.37%, CNc1ncnc(Sc2nc(N)nc3nc[nH]c23)c1[N+](=O)[O-] 16.1%, CC1(C)C2C(Cl)(Cl)C2(C)c2ccccc2N1C=O (stereo not drawn) -2.3%, COc1ccc(-c2nc3ccccc3n2OC(C)C(=O)O)cc1 (stereo not drawn) -3.4%, COc1ccc(-c2nc3ccccc3n2OCC(=O)O)cc1 15.9%, Cn1[nH]c(C(F)(F)F)c(C=NCc2ccc(Cl)cc2)c1=O -4.02%
